Most compounds without a hit are left out; they make up all but 14% or so of the library.
Pf growth 96h = P. falciparum growth inhibition at 96 hours; 320,000 compounds, 6.9% hits; Potency, µM (series often up to 28.7 µM), inactives show at the top dose activity change, negative = inhibition, hits mostly inhibitors; P. falciparum luciferase reporter growth, 96 h; AID 504834; note: potency is the fitted concentration of half-maximal effect
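Infected RBCs, 2% Hct / 0.05% parasitemia final; luciferase-reporter P. falciparum; cpd 96 h, 37 C, 5% CO2; luciferase detection reagent; luminescence.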
Pf growth 48h = P. falciparum growth inhibition at 48 hours (one generation); P. falciparum luciferase growth in erythrocytes, 48 h; Potency, µM (highest dose often 28.7 µM), for inactives: at the highest dose activity change, negative = inhibition, actives largely listed as inhibitors; 310,000 compounds, 5.9% hits; note: potency is the fitted concentration of half-maximal effect
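Here the parasites carry a stable luciferase gene and grow inside erythrocytes in Albumax-based RPMI medium with compound for one erythrocytic cycle. Activity is scored as loss of luminescent signal.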
HCMV antiviral = blocks human cytomegalovirus replication; activity change, negative = inhibition, % at 57.5 µM; 410,000 compounds, 4.5% hits; HFF cells, HCMV-luciferase reporter, 72 h; active compounds read low; in the data active = activity change below about -60%; inconclusive = no clear call, values can overlap the other calls; inactive = above about -39%
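Two compound doses tested in HFFs infected with HCMV-luciferase, MOI 1 PFU/cell, 72 h at 37C. Lysate luminescence read with OneGlo; data normalized against buffer-only and 10uM Salinomycin inhibitor controls.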
Sm TGR block = inhibitors of Schistosoma mansoni thioredoxin glutathione reductase; Q962Y6; purified TGR, DTNB reduction, TNB absorbance 405 nm; 360,000 compounds, 3% hits; Potency, µM (highest dose often 114 µM), inactives show at the highest dose activity change, negative = inhibition, most hits filed as inhibitors; note: potency is the fitted concentration of half-maximal effect; nearly all actives have a fitted effect of over 60% in size
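First, TGR (20 nM dispensed) and NADPH were mixed with compound. Second, a 15 min room-temperature incubation followed. Third, further NADPH and then DTNB were added to start the reaction. Finally, TNB absorbance was monitored kinetically.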
Giardia FBPA inh = inhibitors of Giardia lamblia fructose-1,6-bisphosphate aldolase. purified Giardia FBPA. Potency, µM (top dose mostly 59.6 µM), for inactives: top-dose activity, negative = inhibition, usual class: inhibitors. 290,000 compounds, 0.71% hits. AID 2451; note: potency is the fitted concentration of half-maximal effect; nearly all actives have a fitted effect of over 55% in size
Target sequence (A8B2U2 whole entry, looked up): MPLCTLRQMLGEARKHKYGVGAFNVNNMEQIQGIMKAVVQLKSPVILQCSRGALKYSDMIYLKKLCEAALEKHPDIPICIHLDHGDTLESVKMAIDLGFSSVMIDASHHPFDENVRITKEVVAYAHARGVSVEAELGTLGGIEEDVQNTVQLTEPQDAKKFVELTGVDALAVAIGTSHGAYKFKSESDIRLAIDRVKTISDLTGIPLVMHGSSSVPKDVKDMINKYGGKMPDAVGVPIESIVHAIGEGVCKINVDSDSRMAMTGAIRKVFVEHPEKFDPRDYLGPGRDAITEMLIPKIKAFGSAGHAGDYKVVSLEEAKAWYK
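Giardia FBPA (40 nM reagent) was preincubated 10 min at RT with compound (up to 57.5 uM final), then substrate plus GAPDH/TPI/NAD/arsenate coupling system with diaphorase/resazurin was added; resorufin fluorescence (525/598 nm) was read after 20 min.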
Numbers without * were called inactive; ? = inconclusive; . = not tested or not shown. Unless noted, calls come from the whole dose curve; as a rule, active = well fitted curve in the direction sought with a large enough effect; inconclusive = small, poorly fitted or top-dose-only effect, or another doubt; inactive = no such curve, though single readings can be large; an effect the other way counts as inactive or inconclusive. % is set by controls: 0 for no effect and ±100 for the full control effect.

SMILES	Pf growth 96h	Pf growth 48h	HCMV antiviral	Sm TGR block	Giardia FBPA inh
CN1Cc2c(C(=O)OC(C)(C)C)ncn2-c2ccsc2C1=O	.	.	.	.	3%
COc1ccc(Nc2nc(N)nc(CN3CCOCC3)n2)cc1	8%	5%	12	0%	-19%
COc1ccc2cc(CN(CCCN3CCOCC3)Cc3nnnn3C3CCCC3)c(=O)[nH]c2c1	5.2µM*	10µM*	-25	?	?
C/C(=N\NC(=O)c1cc(-c2ccco2)nc2ccccc12)c1cccnc1	?	?	7	10µM*	-4%
O=C(CS(=O)(=O)c1ccccc1)c1ccc2c(c1)OCCO2	?	274%	12	?	1%
OC(c1ccccc1)(c1nc(/C=C/c2ccccc2)cs1)C(F)(F)F (centres undefined)	.	.	-61*	.	.
CC(NCC(O)COc1ccc2ccccc2c1)c1ccccc1 (centres undefined)	9.3µM*	9.3µM*	-84*	6%	?
NC(=O)CC(NC(=O)c1ccccc1)c1ccc(NCCc2ccc(Cl)cc2)c([N+](=O)[O-])c1 (centres undefined)	?	13µM*	-25	7%	0%
CNC(=O)C[C@@H]1CC[C@@H]2[C@H](COC[C@H](O)CN2S(=O)(=O)c2ccccc2Cl)O1	.	.	24	.	.
Cc1cccc(C(=O)n2nc(-c3ccco3)nc2NCc2ccccc2)c1	.	.	32	35µM*	.
C#CCn1c(S(=O)(=O)Cc2ccccc2Cl)nc(-c2ccccc2)c1-c1ccccc1	?	8.3µM*	-70*	1%	-4%
COc1ccc(-c2cc(C)no2)cc1S(=O)(=O)N1CCN(c2cccc(C)c2)C(C)C1 (centres undefined)	?	?	-74*	-13%	.
CN(C)N1C(N)=C(C#N)C(c2cccc3ccccc23)C2=C1CC(c1ccccc1)CC2=O (centres undefined)	?	9.3µM*	-28	-3%	-19%
Cc1ccc(C)c(S(=O)(=O)Nc2nc(C)c(C(=O)Nc3ccccc3)s2)c1	0.66µM*	?	-9	-13%	5%
CCC/C=C(\CCC)C(NC(=O)c1ccco1)c1ccc(C(=O)OC)cc1 (centres undefined)	.	.	.	.	5%
C=C(C)CN=C1NN=C(c2cc(C)n(-c3ccc(C)cc3)c2C)CS1	?	?	-37	-15%	-12%
O=C(c1cnn(-c2ccccc2)c1)c1cc(F)ccc1O	73%	.	111	-9%	-1%
O=C(CCN1CCCCCC1)Nc1cccc(Cl)c1	2.1µM*	9%	-60*	-3%	-5%
CN1\C(=C/C=C/C=C/C=[N+](C)C)C(C)(C)c2ccccc21	?	?	2	1%	-16%
CCN(CC)C1=C(Cl)C(=O)C(Cl)C12OCCO2 (centres undefined)	-6%	15µM*	-25	-10%	7%
O=C(COC(=O)c1cncc(Br)c1)NCC12CC3CC(CC(C3)C1)C2	4%	15%	-15	14%	.
Cc1nn(Cc2ccccc2)c2c1C(c1ccco1)C(C#N)=C(N)O2 (centres undefined)	.	-15%	5	50µM*	?
Cc1nnc(NC(=O)c2ccc(S(=O)(=O)N3CC(C)CC(C)C3)cc2)o1 (centres undefined)	-32%	3%	-21	1%	-5%
Cc1ccc2nc(N(Cc3cccnc3)C(=O)CCc3ccccc3)sc2c1	.	.	52	11%	.
O=c1c2ccccc2nc(CNc2ccccc2)n1-c1ccccc1	7.4µM*	?	-19	0%	-9%
O=C(CSc1ccc(-c2ccccn2)nn1)NCc1ccc(Cl)cc1	-28%	?	-17	6%	-5%
CN1CCN(S(=O)(=O)c2ccc(N(C)Cc3ccc(C(F)(F)F)cc3)c([N+](=O)[O-])c2)CC1	?	10µM*	?	-11%	.
Cn1c(/C=N/Nc2nc3ccccc3[nH]2)nc2ccccc21	?	-17%	-83*	-4%	-3%
COc1ccccc1C(=O)Nc1c(C(=O)NC(C)(C)C)oc2ccccc12	.	.	-71*	8%	.
CCOc1ccc(C(C(=O)NCC2CCCO2)N(C(=O)c2snc(C(N)=O)c2N)c2cccc(F)c2)cc1 (centres undefined)	28%	13µM*	-14	0%	-6%
